Data published in PubChem BioAssay (EPA / NIEHS).
Activity calls are given as the source filed them. Rule for the calls: active = hit-call score of the fitted dose curve at least 0.9, where 1 is the maximum; inactive = score below 0.9.

Legend:
[1] = read-out: urokinase plasminogen activator (uPA), PLAU (gene 5328); experiment: BSK_KF3CT_uPA: BioMAP Diversity Plus: KF3CT Assay for urokinase plasminogen activator (uPA) Biomarker Activity (AID 2283075); conditions: primary human keratinocytes with fibroblasts; actives raise or lower the signal
In short: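 Skin co-culture (keratinocytes + foreskin fibroblasts), human primary; 24 h post-dose; uPA by ELISA; gain/loss fit vs DMSO baseline.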

CD40, CD40 (gene 958) [2] = experiment: BSK_LPS_CD40: BioMAP Diversity Plus: LPS Assay for CD40 Biomarker Activity (AID 2283076); conditions: primary human HUVEC with PBMC; actives raise or lower the signal
In short: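 CD40 signal, measured by ELISA, is fitted in both directions relative to DMSO vehicle. The system is an LPS-driven human vascular primary co-culture of endothelial cells and PBMC, sampled 24 h after compound addition.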

[3] = read-out: Interleukin-8 (IL8), CXCL8 (gene 3576); experiment: BSK_LPS_IL8: BioMAP Diversity Plus: LPS Assay for Interleukin-8 (IL8) Biomarker Activity (AID 2283078); conditions: primary human HUVEC with PBMC; actives raise or lower the signal
In short: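 Endothelial cells and PBMC from human donors are co-cultured, treated with chemicals and LPS, then assayed for IL-8 by ELISA after 24 h. Parallel SRB staining (0.1% SRB after 10% TCA fixation, 560 nm) flags cytotoxicity.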

[4] = BSK_LPS_SRB: Viability Assessment in the BioMAP Diversity Plus: LPS Assay (AID 2283079); conditions: primary human HUVEC with PBMC;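 note: total protein by sulforhodamine B absorbance as a cytotoxicity measure; measured one day after compound addition; fitted in both directions against DMSO so loss or gain of signal counts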
In short: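 Overt cytotoxicity was gauged by sulforhodamine B total-protein staining in a primary human vascular endothelial and mononuclear cell co-culture 24 h post-dosing. Activity was fitted in both directions relative to DMSO.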

[5] = read-out: Interleukin-1 alpha (IL1a), IL1A (gene 3552); experiment: BSK_LPS_IL1a: BioMAP Diversity Plus: LPS Assay for Interleukin-1 alpha (IL1a) Biomarker Activity (AID 2283080); conditions: primary human HUVEC with PBMC; actives raise or lower the signal
In short: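 Measured: IL-1 alpha via ELISA at 24 h in LPS-activated human umbilical vein endothelium–PBMC co-culture. Baseline: DMSO, bidirectional fitting.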

[6] = read-out: Monocyte Chemoattractant Protein-1 (MCP1), CCL2 (gene 6347); experiment: BSK_LPS_MCP1: BioMAP Diversity Plus: LPS Assay for Monocyte Chemoattractant Protein-1 (MCP1) Biomarker Activity (AID 2283081); conditions: primary human HUVEC with PBMC; actives raise or lower the signal;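 for AC50: secreted MCP-1 protein quantified by ELISA in culture supernatant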
In short: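 LPS-stimulated HUVEC/PBMC co-culture; chemical, 24 h; MCP-1 by ELISA; bidirectional fit vs DMSO; cytotoxicity via SRB (0.1% stain, 10% TCA fix, 560 nm) in parallel wells.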

[7] = BSK_LPS_PGE2: BioMAP Diversity Plus: LPS Assay for Prostaglandin E2 (PGE2) Biomarker Activity (AID 2283082); conditions: primary human HUVEC with PBMC; actives raise or lower the signal;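 for AC50: secreted prostaglandin E2 measured by ELISA in LPS-stimulated co-culture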
In short: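 Compounds were added to the LPS co-culture of endothelium and PBMC, and PGE2 was measured by ELISA after 24 h. Responses in either direction were fitted with DMSO as baseline.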

[8] = read-out: Macrophage colony-stimulating factor (MCSF), CSF1 (gene 1435); experiment: BSK_LPS_MCSF: BioMAP Diversity Plus: LPS Assay for Macrophage colony-stimulating factor (MCSF) Biomarker Activity (AID 2283083); conditions: primary human HUVEC with PBMC; actives raise or lower the signal
In short: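 Compound is added to a human vascular primary co-culture of umbilical vein endothelium and blood mononuclear cells. After 24 h, M-CSF is quantified by ELISA. Signal changes are fitted in both directions against DMSO.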

[9] = read-out: Tissue Factor, F3 (gene 2152); experiment: BSK_LPS_TissueFactor: BioMAP Diversity Plus: LPS Assay for Tissue Factor Biomarker Activity (AID 2283084); conditions: primary human HUVEC with PBMC; actives raise or lower the signal
In short: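 In this co-culture system of umbilical vein endothelium with PBMC, stimulated with LPS, cell-surface CD142 is detected by ELISA at 24 h. Endpoint values derive from bidirectional fitting, DMSO serving as baseline.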

[10] = read-out: Tumor necrosis factor (Homo sapiens) (UniProt P01375); experiment: BSK_LPS_TNFa: BioMAP Diversity Plus: LPS Assay for Tumour Necrosis Factor alpha (TNFa) Biomarker Activity (AID 2283085); conditions: primary human HUVEC with PBMC; actives raise or lower the signal;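 for AC50: TNFa protein level quantified by ELISA in the co-culture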
In short: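 Cells (umbilical vein endothelium plus peripheral blood mononuclear cells) were dosed with chemical, incubated 24 h, then TNFa was quantified by ELISA; values derive from bidirectional fitting with DMSO as baseline.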

CD38, CD38 (gene 952) = experiment: BSK_SAg_CD38: BioMAP Diversity Plus: SAg Assay for CD38 Biomarker Activity (AID 2283087); conditions: primary human HUVEC with PBMC; actives raise or lower the signal
In short: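 CD38 quantified by ELISA (fluorescence) in a superantigen-activated endothelial cell–PBMC co-culture at 24 h post-dose. Activity fitted in both directions relative to DMSO; parallel SRB and Alamar Blue cytotoxicity read-outs.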

CD40, CD40 (gene 958) [11] = experiment: BSK_SAg_CD40: BioMAP Diversity Plus: SAg Assay for CD40 Biomarker Activity (AID 2283088); conditions: primary human HUVEC with PBMC; actives raise or lower the signal
In short: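 Fluorescence ELISA read-out of CD40 from umbilical vein endothelium plus peripheral blood mononuclear cells, sampled 24 h after dosing. Values come from bidirectional curve fitting with DMSO as baseline.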

CD69, CD69 (gene 969) = experiment: BSK_SAg_CD69: BioMAP Diversity Plus: SAg Assay for CD69 Biomarker Activity (AID 2283089); conditions: primary human HUVEC with PBMC; actives raise or lower the signal;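 for AC50: cell surface CD69 protein quantified by ELISA with fluorescence detection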
In short: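 Values derive from bidirectional fitting relative to DMSO vehicle. Cells: umbilical vein endothelium plus peripheral blood mononuclear cells, treated 24 h before fluorescent ELISA for CD69.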

[12] = read-out: Monocyte Chemoattractant Protein-1 (MCP1), CCL2 (gene 6347); experiment: BSK_SAg_MCP1: BioMAP Diversity Plus: SAg Assay for Monocyte Chemoattractant Protein-1 (MCP1) Biomarker Activity (AID 2283090); conditions: primary human HUVEC with PBMC; actives raise or lower the signal
In short: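 Values derive from bidirectional fitting of ELISA-measured MCP1 against DMSO controls. Readings were taken 24 h after dosing human vascular endothelial cells co-cultured with peripheral blood mononuclear cells under superantigen stimulation.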

[13] = read-out: E-selectin (Homo sapiens) (UniProt P16581); experiment: BSK_SAg_Eselectin: BioMAP Diversity Plus: SAg Assay for Eselectin Biomarker Activity (AID 2283091); conditions: primary human HUVEC with PBMC; actives raise or lower the signal
In short: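 Primary human endothelial cells and peripheral blood mononuclear cells were co-cultured and exposed to chemical for 24 hours. E-selectin levels were then quantified by ELISA, with bidirectional curve fitting normalised to DMSO controls.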

[14] = read-out: Monokine induced gamma interferon (MIG), CXCL9 (gene 4283); experiment: BSK_SAg_MIG: BioMAP Diversity Plus: SAg Assay for Monokine induced gamma interferon (MIG) Biomarker Activity (AID 2283092); conditions: primary human HUVEC with PBMC; actives raise or lower the signal
In short: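 Values reflect bidirectional fitting of ELISA-measured MIG against DMSO vehicle, taken 24 h after dosing of a co-culture of human umbilical vein endothelial cells and peripheral blood mononuclear cells.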

[15] = read-out: Interleukin-8 (IL8), CXCL8 (gene 3576); experiment: BSK_SAg_IL8: BioMAP Diversity Plus: SAg Assay for Interleukin-8 (IL8) Biomarker Activity (AID 2283094); conditions: primary human HUVEC with PBMC; actives raise or lower the signal
In short: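 Chemicals were dosed onto a human endothelial–PBMC co-culture, and IL-8 was quantified by ELISA after 24 h. Both increases and decreases were fitted relative to DMSO.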

[16] = BSK_SAg_PBMCCytotoxicity: PBMC Cytotoxicity Assessment in the BioMAP Diversity Plus: SAg Assay (AID 2283093); conditions: primary human HUVEC with PBMC;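 note: fitted both ways against DMSO so a hit may be loss or gain of signal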;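 for AC50: PBMC superantigen activated with SEB plus TSST-1 one hour after compound addition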
In short: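 PBMC viability by Alamar Blue reduction, fluorescence read at 546/580 nm after 6 h dye exposure. Cells were dosed 1 h before SEB plus TSST-1 activation (20 ng/mL final each), then held 90 h; endothelial/PBMC human co-culture.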

[17] = read-out: E-selectin (Homo sapiens) (UniProt P16581); experiment: BSK_LPS_Eselectin: BioMAP Diversity Plus: LPS Assay for Eselectin Biomarker Activity (AID 2283077); conditions: primary human HUVEC with PBMC; actives raise or lower the signal
In short: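 Signal of E-selectin, detected by ELISA, served as the endpoint; cells were umbilical vein endothelium with PBMC, read 24 h after treatment. DMSO defined baseline, and both increases and decreases were fitted.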

[18] = read-out: Vascular cell adhesion molecule 1 (VCAM1), VCAM1 (gene 7412); experiment: BSK_LPS_VCAM1: BioMAP Diversity Plus: LPS Assay for Vascular cell adhesion molecule 1 (VCAM1) Biomarker Activity (AID 2283086); conditions: primary human HUVEC with PBMC; actives raise or lower the signal
In short: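 Cells are dosed in an LPS-stimulated endothelial/mononuclear co-culture and, after 24 h, VCAM-1 is quantified by ELISA. Activity in either direction is fitted relative to the DMSO negative control.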

Measured: AC50

E-selectin (Homo sapiens), sequence (P16581 whole entry, looked up): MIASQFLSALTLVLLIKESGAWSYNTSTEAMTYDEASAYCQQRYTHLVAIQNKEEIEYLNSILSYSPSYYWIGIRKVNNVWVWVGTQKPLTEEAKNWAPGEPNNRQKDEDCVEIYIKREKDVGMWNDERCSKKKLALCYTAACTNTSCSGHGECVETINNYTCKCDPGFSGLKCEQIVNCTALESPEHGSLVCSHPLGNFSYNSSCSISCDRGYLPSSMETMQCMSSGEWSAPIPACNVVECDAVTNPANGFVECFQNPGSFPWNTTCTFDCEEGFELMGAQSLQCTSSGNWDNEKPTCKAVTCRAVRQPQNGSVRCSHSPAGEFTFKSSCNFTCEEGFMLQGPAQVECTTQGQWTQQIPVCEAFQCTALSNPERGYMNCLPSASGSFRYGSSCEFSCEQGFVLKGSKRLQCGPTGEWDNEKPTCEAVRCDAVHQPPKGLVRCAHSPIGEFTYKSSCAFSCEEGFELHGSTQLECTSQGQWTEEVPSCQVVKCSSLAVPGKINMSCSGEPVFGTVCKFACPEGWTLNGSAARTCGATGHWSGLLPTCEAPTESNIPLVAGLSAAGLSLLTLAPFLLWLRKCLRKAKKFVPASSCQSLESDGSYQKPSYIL
Tumor necrosis factor (Homo sapiens), sequence (P01375 whole entry, looked up): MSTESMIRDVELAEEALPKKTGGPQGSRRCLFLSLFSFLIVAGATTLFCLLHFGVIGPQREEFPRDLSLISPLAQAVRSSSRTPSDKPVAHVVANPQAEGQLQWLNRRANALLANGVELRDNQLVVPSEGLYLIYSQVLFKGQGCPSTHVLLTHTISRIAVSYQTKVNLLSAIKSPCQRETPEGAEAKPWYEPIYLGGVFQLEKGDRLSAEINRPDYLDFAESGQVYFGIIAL

Oc1c(Cl)cc(Cl)cc1Cl
active: CD40, CD40 (gene 958) [11] 13.3 µM
not listed: [16] | [17] | [18]
inactive: all other assays above

CC(C)N(C(=O)CCl)c1ccccc1
active: [1] 33.3 µM | CD40, CD40 (gene 958) [2] 13.9 µM | [3] 20 µM | [4] 20 µM | [5] 5.56 µM | [6] 27.3 µM | [8] 20 µM | [10] 26 µM | CD38, CD38 (gene 952) 20 µM | CD40, CD40 (gene 958) [11] 27.5 µM | CD69, CD69 (gene 969) 20 µM | [12] 27.9 µM | [13] 20 µM | [14] 31.1 µM | [16] 16.7 µM
inactive: [7] | [9] | [15]

[Cl][Sn]([c]1ccccc1)([c]1ccccc1)[c]1ccccc1
inactive: [7]
active: [1] 0.168 µM | CD40, CD40 (gene 958) [2] 0.117 µM | [17] 0.305 µM | [3] 0.577 µM | [5] 0.154 µM | [6] 0.258 µM | [8] 0.138 µM | [9] 0.308 µM | [10] 0.134 µM | [18] 0.195 µM | CD38, CD38 (gene 952) 0.141 µM | CD40, CD40 (gene 958) [11] 0.146 µM | CD69, CD69 (gene 969) 0.176 µM | [12] 0.327 µM | [13] 0.227 µM | [14] 0.259 µM | [16] 0.125 µM | [15] 0.253 µM

CCOC(=O)CC(=O)CCl
inactive: [1] | [17] | [14]
active: CD40, CD40 (gene 958) [2] 20 µM | [3] 31.9 µM | [5] 31.1 µM | [6] 26.1 µM | [7] 29 µM | [9] 33.1 µM | [10] 34.9 µM | CD38, CD38 (gene 952) 24.6 µM | CD40, CD40 (gene 958) [11] 20 µM | CD69, CD69 (gene 969) 27 µM | [12] 20 µM | [13] 20 µM | [16] 9.62 µM | [15] 9.73 µM

N#Cc1cccnc1
not listed: [4] | [16] | [18]
inactive: all other assays above

C[C@]12CC[C@@H](O)C[C@@H]1CC[C@@H]1[C@@H]2CC[C@]2(C)C(=O)CC[C@@H]12
not listed: [4]
inactive: all other assays above

CC(C)(C)c1cc([N+](=O)[O-])cc(C(C)(C)C)c1O
active: CD40, CD40 (gene 958) [2] 0.492 µM | [17] 0.345 µM | CD38, CD38 (gene 952) 0.332 µM | CD40, CD40 (gene 958) [11] 0.474 µM | CD69, CD69 (gene 969) 0.322 µM | [12] 0.458 µM | [13] 0.219 µM | [15] 0.0941 µM
not listed: [4] | [8] | [18]
inactive: all other assays above
